# Rows were chosen to be rich in hits. Some 9.2% of all compounds tested hit in one or more screens of this group.
# OTUD3 inh – inhibitors of human OTUD3 deubiquitinase. purified OTUD3, Ub-rhodamine fluorescence, 2 h. inhibition, % at 25 µM. 47,000 compounds, 0.7% hits. AID 1645858, 2021
# USP8 block – inhibitors of human USP8 deubiquitinase. inhibition, % at 20 µM. Ubiquitin carboxyl-terminal hydrolase 8 (Homo sapiens), P40818. 47,000 compounds, 4.2% hits. purified USP8, Ub-rhodamine cleavage fluorescence, 30 min. AID 1645853, 2021
# USP17 block – inhibitors of human USP17 deubiquitinase; purified USP17, Ub-rhodamine cleavage fluorescence, 3 h; inhibition, % at 50 µM; Ubiquitin carboxyl-terminal hydrolase 17-like protein 5 (Homo sapiens), A8MUK1; 47,000 compounds, 6.5% hits
# Target sequence (A8MUK1 whole entry, looked up): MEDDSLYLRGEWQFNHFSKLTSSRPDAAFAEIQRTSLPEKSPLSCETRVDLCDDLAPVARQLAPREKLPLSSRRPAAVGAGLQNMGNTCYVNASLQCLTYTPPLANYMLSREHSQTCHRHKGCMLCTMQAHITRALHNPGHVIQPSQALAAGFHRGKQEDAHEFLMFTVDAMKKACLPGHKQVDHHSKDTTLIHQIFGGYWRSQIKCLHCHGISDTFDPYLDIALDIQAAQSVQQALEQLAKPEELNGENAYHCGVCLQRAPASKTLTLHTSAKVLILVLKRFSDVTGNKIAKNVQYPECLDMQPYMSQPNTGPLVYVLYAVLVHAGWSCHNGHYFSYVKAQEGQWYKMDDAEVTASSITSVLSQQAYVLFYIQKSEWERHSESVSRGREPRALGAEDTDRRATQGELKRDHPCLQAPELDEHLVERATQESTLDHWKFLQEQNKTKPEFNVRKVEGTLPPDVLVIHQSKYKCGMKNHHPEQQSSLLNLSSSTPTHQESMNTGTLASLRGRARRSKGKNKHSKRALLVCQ
# UCHL1 block – inhibitors of human UCHL1 deubiquitinase; 47,000 compounds, 0.2% hits; purified UCHL1, Ub-rhodamine cleavage fluorescence; Ubiquitin carboxyl-terminal hydrolase isozyme L1 (Homo sapiens), P09936; AID 1645859, 2021; inhibition, % at 20 µM
# USP7 block – inhibitors of human USP7 deubiquitinase. Ubiquitin carboxyl-terminal hydrolase 7 (Homo sapiens), Q93009. inhibition, % at 20 µM. purified USP7, Ub-rhodamine cleavage fluorescence. 47,000 compounds, 0.3% hits
# USP10 block – inhibitors of human USP10 deubiquitinase | purified USP10, Ub-rhodamine fluorescence, 60 min | Ubiquitin carboxyl-terminal hydrolase 10 (Homo sapiens), Q14694 | inhibition, % at 20 µM | 47,000 compounds, 1.1% hits
# Starred values were filed as active, the others as inactive; . = no result shown. No stated cut-off is given here; in the data, active means inhibition above about 30%; inactive means the rest.
SMILES,OTUD3 inh,USP8 block,USP17 block,UCHL1 block,USP7 block,USP10 block
Cc1nn(-c2ccccc2)c2c1C(c1ccco1)c1c(ncn3nc(-c4ccccn4)nc13)O2 (configuration not stated),14,5,9,1,2,1
CC(C)(C)C(=O)[C@@H]1[C@@H](C(=O)c2ccc3c(c2)OCO3)[C@@]2(C(=O)Nc3ccccc32)[C@H]2c3ccccc3C=CN12,1,93*,82*,21,-15,16
COC(=O)COc1ccc(/C=N/NC(=O)c2ccc(CN3CCc4ccccc4C3)cc2)cc1,-4,36*,25,1,2,4
COC(=O)c1ccc(OCC2c3cc(OC)c(OC)cc3CCN2C(=O)Cc2ccc(F)cc2)cc1 (configuration not stated),6,36*,15,9,14,7
O=C(Cn1nnc2ccccc21)Nc1nc2ccccc2s1,8,-12,14,-2,-2,-6
COc1cccc(C(=O)N[C@@H]2C[C@H]3Oc4ccccc4N[C@H]3[C@@H]2O)c1,-2,-14,-12,0,-4,1
COc1ccc(NC(=O)C2CCCN(S(=O)(=O)N3CCC(C)CC3)C2)cc1 (configuration not stated),0,15,38*,-2,-3,2
COc1ccc(C(=O)NC2CC2)cc1OC1CCN(Cc2ccc3nonc3c2)CC1,-17,-4,-6,1,-8,-1
O=C(COC(=O)c1cc2c(s1)CCC2)c1ccc2[nH]c(=O)[nH]c2c1,36*,70*,56*,7,-22,4
COc1ccc(Cn2c(SCC(=O)Nc3cc(C)[nH]n3)nc3nccnc3c2=O)cc1,7,3,48*,2,5,0
Cc1nc(CC(=O)Nc2cc(F)cc(F)c2)sc1C(=O)NC1CC1,-16,61*,24,5,-5,-3
CCCCCn1c(SCC(=O)CC(=O)OCC)nc2cc(C(=O)NCc3ccco3)ccc2c1=O,-6,63*,34*,-6,-4,7
CC(=O)NCCc1ccc(O)cc1,-3,0,1,-2,1,2
COc1cccc(/C=C/c2nc(-c3ccc4oc(C)nc4c3)no2)c1,-19,-3,-20,-2,-5,-8
COC(=O)c1ccc(NC(=O)/C=C/c2ccc(F)cc2)cc1,14,96*,86*,8,.,44*
O=C(CCCc1nnc2c(=O)n(-c3cccc(F)c3)ccn12)NCc1ccc(F)cc1,7,48*,-3,11,24,19
CC(NC(=O)CSc1nnc(C2CC2)n1Cc1ccccc1)c1ccco1 (configuration not stated),3,6,1,-3,-6,-9
O=C(Oc1ccc2c(c1)OCO2)C(c1ccccc1)c1ccccc1,20,31*,15,8,10,9
Cc1ccc2c(c1)NC(CCC(=O)NCCc1ccc(Cl)cc1)=NS2(=O)=O,15,19,59*,4,11,7
N#C/C(=C\c1cccc(Oc2ncccn2)c1)c1ccc2c(c1)OCO2,12,3,30*,3,-4,1
COc1ccccc1N1CC(C(=O)Nc2ccc3c(c2)OCO3)CC1=O (configuration not stated),-8,4,-10,-4,-13,-1
Cc1cccc(CNC(=O)Cn2cnc3c(c(C)c(C)n3-c3ccccc3)c2=O)c1,9,36*,4,6,11,18
O=C(c1cscn1)N1CCC2(CC1)CC1(CO2)Nc2ccccc2-n2cccc21 (configuration not stated),-15,94*,71*,-2,-4,5
O=C(CC(c1cccc(F)c1)n1cccc1)Nc1ccc(F)c(Cl)c1 (configuration not stated),27,25,46*,5,-19,10
CC(=O)N[C@@H]1C[C@H](c2cccc(-c3cccc(F)c3)c2)O[C@@H]2CCC[C@@H]12,4,5,17,1,0,-4
SMILES,OTUD3 inh,USP8 block,USP17 block,UCHL1 block,USP7 block,USP10 block
O=C(Cn1c(=O)c2c(ncn2C2CCCC2)n(Cc2ccccc2)c1=O)NCC1CCCO1 (configuration not stated),-4,-13,-4,-3,-2,-5
Cc1cc(C)cc(NC(=O)C2C3C=CC4(O3)C2C(=O)N(Cc2ccc3c(c2)OCO3)C4C(=O)NC2CCCCC2)c1 (configuration not stated),8,4,-12,-1,-11,9
CC(=O)c1cc(-c2ccc(F)cc2)n(CC(=O)Nc2cccc(C)c2C)c1C,35*,41*,52*,1,11,35*
COc1cccc(CNS(=O)(=O)c2c(C)[nH]c(C)c2-c2nc(C)no2)c1,-7,6,-1,-3,0,1
Cc1nc(-c2ccccn2)sc1C(=O)Nc1ccc(C#N)cc1,4,5,8,2,3,-1
COc1ccccc1CNC(=O)COC(=O)c1c(C)c(-c2ccccc2)nc2ccccc12,-14,-5,-22,-4,-5,-8
Cc1sc(NC(=O)C2(c3ccc(Cl)cc3)CCC2)nc1-c1ccc2c(c1)CCN2S(=O)(=O)c1ccccc1,-14,-92,-16,-1,-2,11
COC(=O)[C@@H]1C[C@@H](OC(=O)c2ccccc2)CN1,14,-2,12,2,3,-1
CCCN1CCN(C(=O)c2[nH]nc3c2CCc2ccccc2-3)CC1,6,19,8,0,2,-1
O=C(Cn1c(=O)[nH]c2c(-c3ccccc3)c[nH]c2c1=O)NCc1ccco1,1,-22,45*,-6,-3,-6
CCn1cnc2c1c(=O)n(CC(=O)NCc1ccccc1Cl)c(=O)n2Cc1ccccc1,29,-5,55*,-4,-12,-4
O=C(Nc1cc(Cl)ccc1NCc1ccccc1)c1cc(=O)[nH]c2ccccc12,-15,44*,-22,-2,0,-3
COc1ccc(-c2onc(C)c2C)cc1S(=O)(=O)Nc1ccc(CN2CCC(C)CC2)cc1,-6,4,-10,1,-1,-5
Cc1sc2ncc(C(=O)NC3CC3)c(=O)n2c1C,9,10,0,2,2,3
O=C(N[C@H]1C[C@@H]2C[C@H]1N(C(=O)c1ccccn1)C2)c1ccccc1,-73,-23,-119,-28,-23,-7
Cc1cc(N2C(=O)OCC2(C)C)nc(C2CCN(C(=O)C(C)(C)C)CC2)n1,15,-30,-3,-1,2,-3
NC(=O)c1nc(-c2ccc(OCc3ccccc3)cc2)nc2c1[nH]c(=O)n2-c1ccccc1,-135,-288,-123,-40,-26,-5
COc1cc(O)c2c(c1)COC(=O)c1c(O)cc(C)cc1O2,17,-6,5,1,1,1
Cc1cc(C)c2sc(N(CCCn3ccnc3)C(=O)Cc3ccccc3)nc2c1,35*,-39,.,5,10,5
O=C(Cc1ccccc1F)N1CCC[C@H]1Cn1nnc(-c2cccnc2)n1,12,13,12,2,3,1
CC(C)CC(NC(=O)C1CC1)c1nc2cccnc2n1C (configuration not stated),-5,5,0,0,1,1

# Assay outcomes (PubChem BioAssay)
